From PubChem BioAssay AID1578 (Sanford-Burnham Center for Chemical Genomics, 2009)
About 3,000 (1%) of roughly 290,000 compounds were called active. The sample holds actives, similar compounds and a random draw of the others, so the mix is not that of the screen. Cut-off read from the data, not from the text of the source: active = inhibition mostly above about 36% (no sharp cut-off); inactive = mostly below about 34%.

Assay: inhibition of NOD1-driven NF-kB reporter – cell-based, luminescence, uHTS, primary screen (AID 1578);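 note: HEK-293T reporter cells stimulated with the NOD1 agonist gamma-tri-DAP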
Conditions: NOD1-driven NF-kB luciferase reporter cells, at 4 µM, stronger effect = higher value

Compound | inhibition
Cc1ccc(S(=O)(=O)c2nc(S(C)(=O)=O)sc2N2CCCCCC2)cc1 | 32.4% (inactive)
CS(=O)(=O)c1ccc(Cl)c(NC(=O)CCc2ccccc2)c1 | -34.6% (inactive)
Clc1ccc(CNC2CCCC2)cc1 | 9.1% (inactive)
CCOC(=O)c1c(NC(=O)c2cccs2)sc2c1CCN(C(=O)OCC)C2 | 14% (inactive)
O=C(c1cnn(C(=O)c2cccc(S(=O)(=O)N3CCOCC3)c2)c1)c1ccccc1O | 9.5% (inactive)
CC(=O)c1cc(C#N)c(NCc2ccccc2)nc1C | -40.7% (inactive)
Cc1ccc(-n2c(SCC(=O)N3CCCCC3)nc(O)c(Cc3ccccc3)c2=O)cc1 | -18.9% (inactive)
CNc1ccccc1C(C)(C)c1cc(-c2cccc(Br)c2)no1 | 18.9% (inactive)
Cc1cc(C)c(Nc2cc(S(=O)(=O)O)c(N)c3c2C(=O)c2ccccc2C3=O)c(C)c1 | 69.6% (active)
NC(=S)NNc1ccnc2cc(Cl)ccc12 | -8.6% (inactive)
O=C(Nc1ccccc1)C12CC3CC(C1)CC(n1cnc([N+](=O)[O-])n1)(C3)C2 | 1.9% (inactive)
CCc1ccc(-c2cc(C)no2)cc1S(=O)(=O)N1CCN(c2ccc(F)cc2)CC1 | 5.8% (inactive)
COc1cccc(N2CCN(C(=O)c3cc4cc(Cl)ccc4[nH]3)CC2)c1 | -4.9% (inactive)
COc1ccc(C(=O)C(CCCCC(CN(C)C)C(=O)c2ccc(OC)cc2)CN(C)C)cc1 (stereo unspecified) | -6% (inactive)
Cc1ccc(C)c(C(=O)CN2Cc3ccccc3C2=O)c1 | -5.3% (inactive)
O=C(CSc1cccc2cccnc12)N/N=C/c1ccncc1 | -32.7% (inactive)
Cc1ccc(CSC2=NCCN2S(=O)(=O)c2ccc(F)cc2)cc1 | 48.3% (active)
O=C(Nc1ccncc1)Nc1cccc(C(F)(F)F)c1 | 3.5% (inactive)
O=[N+]([O-])c1ccc(/C=C/c2ccc3ccccc3n2)cc1 | -12.9% (inactive)
O=c1cc(C(F)(F)F)[nH]c2c(OC(F)(F)F)cccc12 | 15.5% (inactive)
Cc1c(NC(N)=O)c(=O)n(-c2ccccc2)n1C | 54.9% (active)
NC(=O)c1ccccc1NC(=O)Cc1cccs1 | -10.4% (inactive)
Cc1cc(C)cc(N(C(=O)c2csnn2)C(C(=O)NC(C)(C)C)c2cccs2)c1 (stereo unspecified) | 10.5% (inactive)
Cc1ccc(S(=O)(=O)N(C)C)cc1NC(=O)CN1C(=O)NC2(CCCCCC2)C1=O | -38.1% (inactive)

Compound | inhibition
Cc1ccc(Nc2nc(N)nc(CN3CCCCCC3)n2)c(C)c1 | -23.1% (inactive)
Cc1[nH][nH]c(=O)c1C(c1c(C)[nH][nH]c1=O)c1cn(Cc2ccc(Cl)c(Cl)c2)c2ccccc12 | -18.9% (inactive)
O=C(Nc1sc2c(c1C(=O)O)CCCC2)c1cccs1 | 43.6% (inactive)
C=CCc1cccc(/C=N/NC(=O)C(=O)Nc2ccc(C)cc2)c1O | -24.6% (inactive)
O=C(CSc1nnc(C2CC2)n1CC1CCCO1)Nc1ccccc1Cl (stereo unspecified) | -9% (inactive)
CNc1cc(C)nc(N2CCOCC2)n1 | -5.2% (inactive)
Cc1cc(/C=C2/NC(=O)NC2=O)c(C)n1-c1ccccn1 | -34.5% (inactive)
CC(C)Cn1c(N)c(C(=O)COC(=O)c2ccccc2Cl)c(=O)n(C)c1=O | -12.9% (inactive)
Cc1c(-c2ccccc2)sc2nc[nH]c(=S)c12 | -35.9% (inactive)
COc1cc(SC)ccc1C(=O)Nc1ccc(Cl)cn1 | 16.3% (inactive)
CC(=O)N[C@@H](C)c1nc2ccccc2n1CCCN1CCN(c2nc(-c3ccc(C)cc3)cs2)CC1 | -3.9% (inactive)
COc1ccc(OC)c(NC(=O)CNC(=O)Cn2ccc3ccccc3c2=O)c1 | -4% (inactive)
CN(c1ccccc1)c1ccc(/C=C/[N+](=O)[O-])cc1 | 105% (active)
Nc1cccc2nc3ccccc3cc12 | -65% (inactive)
Oc1c(Cl)cc(Cl)c2c1NCCC2 | -5.4% (inactive)
CC1C(=NO)C(C)C(c2ccc(N(C)C)cc2)NC1c1ccc(N(C)C)cc1 (stereo unspecified) | 4% (inactive)
Cc1cccc(OCC(=O)NNC(=O)CSc2ncc(C#N)c(N)n2)c1 | 98.2% (active)
CC(C)Cn1c(N)c(C(=O)COC(=O)c2ccc(O)cc2)c(=O)n(C)c1=O | -0.8% (inactive)
Cc1c(CCC(=O)O)c(=O)n2c([nH]c3ccccc32)c1C#N | 0.9% (inactive)
CN(C)Cc1ccc(F)cc1Sc1ccc(Cl)cc1Cl | -13.9% (inactive)
O=C1[C@H]2[C@@H](c3ccc(Cl)cc3)N3C(=O)N(c4cccc(Br)c4)C(=O)[C@@]3(Cc3ccc(Cl)cc3)[C@H]2C(=O)N1C1CCCCC1 | 45.6% (active)
CCOC(=O)N1CCN(C(=O)CSCC(=O)Nc2nc(-c3ccccc3)cs2)CC1 | -14% (inactive)
Cc1ccc(Cn2nnc3c(=O)n(Cc4cccc(C)c4)cnc32)cc1 | 3.6% (inactive)
CCn1cc(C(=O)NCc2cccc(F)c2)c(=O)c2cc(F)c(N3CCN(C(=O)c4ccco4)CC3)cc21 | 0.3% (inactive)

Compound | inhibition
CN(C)c1ccc(/C=N/Nc2cccc(C(=O)O)c2)cc1 | 72.1% (active)
CN(C)C(CNc1ncnc2sccc12)c1ccccc1 (stereo unspecified) | 4% (inactive)
COc1ccccc1NC(=O)Nc1ccc2c(c1)nc(C)n2C | -28.8% (inactive)
Cc1ccc(C2=NNC3(CCOC(C)(C)C3)S2)cc1 (stereo unspecified) | 74.5% (active)
O=C(CS(=O)c1ccc(C(F)(F)F)cc1[N+](=O)[O-])Oc1ccccc1 (stereo unspecified) | 21.2% (inactive)
COC(=O)/C=C/c1ccc(-n2ccnc2)cc1 | -9.9% (inactive)
CC1(C)CC(=O)C2=C(C1)Nc1ccccc1N=C2 | 59.6% (active)
O=C(Nc1ccccc1)c1cn2ccccc2n1 | 1.1% (inactive)
Cc1ccc(CCNS(=O)(=O)c2ccc3c(c2)NC(=O)CCS3)cc1 | -8.7% (inactive)
CC1=NN(c2cccc(C(=O)O)c2)C(=O)/C1=C\C=C/c1ccccc1 | 58.9% (active)
Cc1cc(=O)[nH]c(SCC(=O)Nc2ccc(Br)cc2)c1C#N | 67.2% (active)
C=CCOc1ccccc1C(=O)/C=C1/C(=O)Nc2ccccc21 | 37.3% (active)
O=C(c1ccccn1)c1conc1C(=O)c1ccc(Br)cc1 | 0.5% (inactive)
CC(C)(C)n1nnnc1C(c1ccc(C(F)(F)F)cc1)N(Cc1ccc(F)cc1)Cc1ccco1 (stereo unspecified) | -13.2% (inactive)
COc1ccc(Cl)cc1NC(=O)CN1C(=O)NC2(CCCC2)C1=O | -8.5% (inactive)
COc1ccc(N)cc1S(=O)(=O)Nc1ccccc1Cl | 9.1% (inactive)
CN1CCN(c2nc(-c3ccccc3)cc(C(F)(F)F)n2)CC1 | -26.3% (inactive)
CCCCc1c(C)c(C#N)c2nc3ccccc3n2c1Cl | 101% (active)
Cc1cc(=O)[nH]c(N/N=C/c2ccc(-c3ccc(F)cc3)o2)n1 | -56.3% (inactive)
COC(=O)c1cccc(NC(=O)Cn2nnc3ccccc32)c1 | -17.8% (inactive)
Cc1ccc(C(=O)NC(=S)/C=C2\N(C)c3ccccc3C2(C)C)cc1 | 15.2% (inactive)
Cc1ccc(N=Nc2c(N)[nH]n3c(=O)cc(-c4ccccc4)nc23)cc1 | 76% (active)
O=S(=O)(CCSc1ccccn1)c1nc2ccccc2s1 | 74.4% (inactive)
CC(C)(C)NC(=O)COC(=O)c1ccccc1NC(=O)c1ccco1 | -42.8% (inactive)

Compound | inhibition
CN(CC(=O)Nc1ccc(Cl)c(Cl)c1)C1CCCCC1 | -29.4% (inactive)
COC(=O)c1cc(C(=O)c2ccccc2)n2c(=O)/c(=C\N(C)C)sc12 | -11.3% (inactive)
COc1ccc(-n2c(-c3ccc(Cl)cc3)c[n+]3c2CCc2ccccc2-3)cc1 | 20.5% (inactive)
COC(=O)Nc1ccc(S(=O)(=O)NC2CCS(=O)(=O)C2)cc1 (stereo unspecified) | -9.9% (inactive)
N#Cc1c(-c2ccccc2)c(C#N)c2nc3ccccc3n2c1N | 37.8% (inactive)
O=C(CSC1=NC(=O)C(Cc2ccccc2)C(=O)N1)NC1CCCCC1 (stereo unspecified) | -8.3% (inactive)
COc1ccc(O)c(-c2[nH]ncc2C(=O)c2ccccc2C)c1 | 26.5% (inactive)
Cc1cccc(N2C(=O)C3C4C=CC(CC4)C3C2=O)c1 (stereo unspecified) | -21.6% (inactive)
O/N=C/c1ccccc1Oc1ccc(Cl)cc1 | 72.6% (active)
O=C(CN1C2=NCCN2c2ccccc21)c1ccc(Br)cc1 | 6.8% (inactive)
CC(C)n1c(O)c(N=NC(=O)CNC(=O)c2cccnc2)c2ccccc21 | -19.7% (inactive)
Cc1cc(C)c2c(N)c(C(=O)c3ccc(Cl)cc3)sc2n1 | 6.3% (inactive)
CCSC1=NN2CCS(=O)(=O)N=C2S1 | 44.5% (active)
Cc1ccc(C(=O)N2CCN(c3ccccc3)CC2)cc1S(=O)(=O)N1CCCC1 | 3.9% (inactive)
Nc1nc(-c2ccc(F)cc2)cc(C(F)(F)F)n1 | 9.6% (inactive)
O=S(=O)(NC1CCCCC1)c1ccc(Br)s1 | -13.1% (inactive)
O=C(CS(=O)(=O)c1ccccc1)Nc1ncc([N+](=O)[O-])s1 | -39% (inactive)
CCc1c(C)nc2c(Br)cccc2c1SCCC#N | 22.1% (inactive)
CCc1ccc(C(=O)COC(=O)C(CCSC)NC(=O)c2ccccc2)cc1 (stereo unspecified) | 16.6% (inactive)
CCCCn1c(SCC(=O)Nc2nnc(C)s2)nc2c1c(=O)n(C)c(=O)n2C | 6.2% (inactive)
Cc1sc2nc[nH]c(=S)c2c1-c1ccccc1 | 99.2% (active)
Cc1ccc(-n2ncc3c(SCc4cccnc4)ncnc32)c(C)c1 | 1.6% (inactive)
COc1ccc(-c2nc(CN3CCN(c4ccccc4OC)CC3)c(C)o2)cc1 | -31.1% (inactive)
O=C(CCc1nnc(CCCCc2ccccc2)o1)NCCn1cccn1 | -24.1% (inactive)
